Compounds with a hit are over-represented: about 1.5% of the library has one in this group of screens.
E-sel TNF inh – TNF alpha driven E-selectin expression inhibition | HUVEC TNFa-induced E-selectin immunofluorescence, high content | inhibition, % at 2 µM | 120,000 tested, 0.71% active;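 active = inhibition above the batch mean plus 3 SD, and confirmed as a hit on visual image review, cut at about 43% in these data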;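 note: 0% = TNF-stimulated DMSO wells and 100% = unstimulated control wells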
VCAM1 TNFa inh – reduces TNF alpha induced VCAM1 expression in HUVEC; HUVEC TNFa-induced VCAM-1 immunofluorescence, high-content imaging; inhibition, % at 2 µM; 95,000 tested, 0.48% active; AID 802;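 active = inhibition above the batch mean plus 3 SD, with images confirmed as a hit by eye, cut at about 37% in these data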;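 note: 0% = TNF-stimulated DMSO wells and 100% = unstimulated control wells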
MRP-1 activ – activators of MRP-1 | AID 799 | 140,000 tested, 0.61% active | viability increase, % at 10 µM | H69AR cells + doxorubicin, viability rescue, CellTiter-Glo;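 active = viability gain under doxorubicin at or above a set limit, the compound median plus 3 SD, cut at about 4.7% in these data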;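 note: MRP-1 overexpressing cells given doxorubicin 25 µM after compound pretreatment; 18-22 h compound pretreatment then 72 h with doxorubicin before readout; 0% = doxorubicin-only wells and 100% = vehicle-treated cells without doxorubicin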
MRP resist rev – MRP-mediated drug resistance reversal | H69AR cells + 2 uM doxorubicin, CellTiter-Glo, 72 h | differential viability (reversal), % at 10 µM | 85,000 tested, 0.04% active | AID 602;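 active = viability drop by adding the cancer drug above about 55%, with treated viability meeting a 40% cutoff, limit read from the data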;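 note: viability without doxorubicin minus viability with 2 µM doxorubicin for each compound; larger differential means the compound sensitizes cells more to doxorubicin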
cytoskel mod – alters cytoskeleton assembly in HUVEC cells; HUVEC TNFa F-actin phalloidin imaging, high content; 91,000 tested, 0.18% active; inhibition, % at 2 µM;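 active = inhibition above the batch mean plus 3 SD and confirmed as a hit by visual image inspection, cut at about 30% in these data, passing the limit was not always enough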
An asterisk follows results filed as active.

O=C(CCc1nc2ccccc2c(=O)[nH]1)OCc1ccc(Cl)cc1Cl was read as MRP-1 activ -1.
Screening CSc1nc(-c2ccccc2O)nc(-c2ccccc2O)n1 returned MRP resist rev 11.
CN(C)S(=O)(=O)c1ccc(N2CCCC2)c(C(=O)NCC2CCCCC2)c1 was read as E-sel TNF inh -21.
Screening O=C(C1CCN(S(=O)(=O)N2CCOCC2)CC1)N1CCN(Cc2ccc3c(c2)OCO3)CC1 returned E-sel TNF inh 15, VCAM1 TNFa inh 2, MRP-1 activ 0, MRP resist rev 5 and cytoskel mod -36.
O=c1c2c3n(c(=S)nc2[nH]n1-c1ccccc1)CCCCC3 was read as E-sel TNF inh 1, VCAM1 TNFa inh -13, MRP-1 activ 4, MRP resist rev 5 and cytoskel mod -6.
For COc1ccc(-n2ncc3c(=O)n(CC(=O)N4c5ccccc5CC4C)cnc32)cc1 (stereo not given) the results were E-sel TNF inh -27, VCAM1 TNFa inh -7, MRP-1 activ 5.9*, MRP resist rev -2 and cytoskel mod 8.
For CC1(C)Cc2ccccc2C(N/N=C/c2ccc(Cl)cc2)=N1 the results were MRP-1 activ -1.
Screening O=C(/C=C/c1ccccc1)NC(=S)Nc1ccccc1C(=O)NC1CCCCC1 returned E-sel TNF inh -14, VCAM1 TNFa inh 2 and MRP-1 activ -3.
CCS(=O)(=O)N1CCC(C(=O)NC2CCCCC2)CC1 was read as E-sel TNF inh 10, VCAM1 TNFa inh 0, MRP-1 activ -1, MRP resist rev 13 and cytoskel mod 31*.
`CCc1nnc(NC(=O)C2CCCN2S(=O)(=O)c2ccc(C)cc2)s1` (stereo not given) gave E-sel TNF inh -9, VCAM1 TNFa inh -14, MRP-1 activ 6.8*, MRP resist rev -12 and cytoskel mod -14.
For CC(C)C(=O)N(c1ccc(F)cc1)C1C=CS(=O)(=O)C1 (stereo not given) the results were E-sel TNF inh 82*, VCAM1 TNFa inh -10, MRP-1 activ -1, MRP resist rev 6 and cytoskel mod 10.
CC(C)(C)C1CCc2c(sc(NC(=O)c3cccs3)c2C(=O)N2CCCCC2)C1 (stereo not given) was read as E-sel TNF inh 5, VCAM1 TNFa inh 6, MRP-1 activ 5.0*, MRP resist rev -18 and cytoskel mod -6.
`CCN(c1ccccc1)c1ncnc2c1cnn2-c1ccccc1` gave E-sel TNF inh -10, VCAM1 TNFa inh 26, MRP-1 activ 3, MRP resist rev -1 and cytoskel mod -11.
Screening Brc1ccc(-c2nc3ncccn3c2NC2CCCCC2)o1 returned VCAM1 TNFa inh 2, MRP-1 activ -6, MRP resist rev 58* and cytoskel mod -8.
For CCn1cc(S(=O)(=O)CC(=O)N2CCc3ccccc32)c2ccccc21 the results were MRP resist rev 0.
COc1ccc([N+](=O)[O-])cc1N(CC(=O)NCC1CCCO1)S(C)(=O)=O (stereo not given) was read as E-sel TNF inh 18 and MRP-1 activ -1.
`CN(C)c1oc(-c2ccc(OCc3ccccc3)cc2)nc1C#N` gave VCAM1 TNFa inh -6, MRP-1 activ 4.7*, MRP resist rev 2 and cytoskel mod 23.
`CCn1c(CN2CCN(c3ccc(Cl)cc3)CC2)nc2ccccc21` gave E-sel TNF inh 14, VCAM1 TNFa inh 58*, MRP-1 activ -5, MRP resist rev 3 and cytoskel mod 10.
Screening Cc1ccc(/C=C/C(=O)c2ccc(C)cc2)cc1 returned E-sel TNF inh 2, VCAM1 TNFa inh -23, MRP-1 activ -7, MRP resist rev -21 and cytoskel mod -7.
Screening Cc1csc(NC(=O)CCc2c(C)nc3cc(-c4ccc(Cl)cc4)nn3c2C)n1 returned E-sel TNF inh -9 and MRP-1 activ 0.
CCC(=O)Nc1ccc(NC(=O)CSc2nnnn2-c2ccc3c(c2)OCCO3)cc1 was read as E-sel TNF inh -17.
COc1ccc(/C=C/C(=O)c2ccc3c4c(cccc24)CC3)cc1OC was read as MRP-1 activ -5.
Screening Cc1cccc(NC(=O)CSc2nc3ccc(NC(=O)CSc4nnnn4-c4ccccc4)cc3s2)c1C returned E-sel TNF inh -35, VCAM1 TNFa inh 44*, MRP-1 activ -2 and cytoskel mod -20.
For O=C(O)CCN1C(=O)CC(N2C(=O)/C(=C/c3ccc(Cl)cc3)SC2=S)C1=O (stereo not given) the results were MRP-1 activ 8.0*.
`COc1ccc(Cn2c(O)c(C=Nc3ccc(OC)cc3)c3ccccc3c2=O)cc1` gave MRP-1 activ 6.4*.
Screening CC(C)(C)NC(=O)NC12CC3CC(CC(C3)C1)C2 returned E-sel TNF inh -31.
For CC(=O)N1CCN=C1SCc1ccccc1Cl the results were E-sel TNF inh 13, VCAM1 TNFa inh 22, MRP-1 activ 3, MRP resist rev 2 and cytoskel mod 10.
`Fc1ccc(CNc2nc(-c3ccccc3)nc3ccccc23)cc1` gave E-sel TNF inh 100*.
For CC(C)c1nnc(NC(=O)CCC(=O)N2CCN(C3CCCCC3)CC2)s1 the results were E-sel TNF inh 21, VCAM1 TNFa inh 36*, MRP-1 activ -3, MRP resist rev -8 and cytoskel mod -3.
For COc1cccc(N2CC(C(=O)Nc3nnc(SCC(=O)c4ccccc4)s3)CC2=O)c1 (stereo not given) the results were E-sel TNF inh 61* and MRP-1 activ -3.
For COc1ccc(S(=O)(=O)n2ccc(-c3ccc(OCCN(C)c4ccccn4)cc3)n2)cc1 the results were E-sel TNF inh 29, VCAM1 TNFa inh 0, MRP-1 activ -1 and cytoskel mod 66*.
Screening CC1CCC2(CC1)C(Nc1cccc(Cl)c1)=NC(=S)N2CC#N (stereo not given) returned E-sel TNF inh -13, VCAM1 TNFa inh 2, MRP-1 activ 4, MRP resist rev 1 and cytoskel mod 15.
Screening Cc1c(N=C/C=C2\N(C)c3ccccc3C2(C)C)c(=O)n(-c2ccccc2)n1C returned E-sel TNF inh 63*, VCAM1 TNFa inh 18, MRP-1 activ -2, MRP resist rev 1 and cytoskel mod 6.
Screening O=C1c2ccsc2SCCN1Cc1c(Cl)cccc1Cl returned E-sel TNF inh 32, VCAM1 TNFa inh -10, MRP-1 activ 7.0*, MRP resist rev 9 and cytoskel mod -5.
For CCCCCOC(=O)C1=C(C)Nc2nnnn2C1c1ccccc1Cl (stereo not given) the results were E-sel TNF inh -7, VCAM1 TNFa inh -11, MRP-1 activ -3 and MRP resist rev 4.
`Cc1ccccc1Oc1nc2c(C)cccn2c(=O)c1/C=C(\C#N)C(=O)Nc1c(C)n(C)n(-c2ccccc2)c1=O` gave MRP-1 activ -5.
Cc1cc(-c2ccco2)n(CC(=O)NCc2ccco2)n1 was read as E-sel TNF inh 76*, VCAM1 TNFa inh 3, MRP-1 activ -1, MRP resist rev -24 and cytoskel mod 2.
For COc1ccc(Nc2nnc(Cc3ccc(Cl)cc3)c(=O)[nH]2)c(OC)c1 the results were MRP-1 activ 7.0* and MRP resist rev 2.
C=CCn1c(SCC(=O)Nc2ccc(C(=O)OCC)cc2)nnc1-c1sc(N)nc1C was read as E-sel TNF inh -17, VCAM1 TNFa inh 92*, MRP-1 activ -2, MRP resist rev -15 and cytoskel mod -8.
